This note sets out measurements from PubChem BioAssay (EPA / NIEHS).

For assay [1], the target named is Paired box protein Pax-6 (Homo sapiens) (UniProt P26367). Nature of the assay: ATG_Pax6_CIS: Attagene CIS-FACTORIAL HepG2 Assay for human Paired Box 6 (PAX6) (AID 2282956). Particulars: HepG2 CIS-FACTORIAL PAX6 reporter transcription, RNA readout; actives raise or lower the signal. In outline:
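Fluorescent RT-PCR products separated by capillary electrophoresis report PAX6-linked promoter mRNA in HepG2 cells 24 h post-dose. Curves fitted bidirectionally, DMSO as negative control.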

Assay [2] is described as follows: ATG_PXRE_CIS: Attagene CIS-FACTORIAL HepG2 Assay for human Pregnane X Receptor Element (PXRE) (AID 2282957). To be noted: HepG2 Attagene CIS-FACTORIAL PXRE reporter, mRNA; actives raise or lower the signal. The method, boiled down:
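After a 24 h chemical incubation, total RNA from transfected HepG2 cells was reverse-transcribed and reporter cDNA amplified, FAM-labeled, HpaI-digested and sized by capillary electrophoresis. DMSO served as baseline for bidirectional curve fitting.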

Assay [3] can be described thus: ATG_RORE_CIS: Attagene CIS-FACTORIAL HepG2 Assay for human RAR-related Orphan Receptor Element (RORE) (AID 2282959). Particulars: HepG2 Attagene cis-factorial RORE reporter, mRNA; actives raise or lower the signal. The method, boiled down:
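HepG2 cells transiently transfected with multiple cis-element reporter transcription units, exposed to chemical for 24 h. Reporter mRNA quantified by RT-PCR, 6-FAM primer-extension labeling, HpaI digestion and capillary electrophoresis; bidirectional fit versus DMSO baseline.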

The target in assay [4] is Transcription factor Sp1 (Homo sapiens) (UniProt P08047). Nature of the assay: ATG_Sp1_CIS: Attagene CIS-FACTORIAL HepG2 Assay for human Specificity Protein 1 (Sp1) (AID 2282961). To be noted: HepG2 Sp1 cis-reporter transcription, actives raise or lower the signal. The method, boiled down:
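HepG2 cells transiently transfected with multiple reporter transcription units driven by cis-regulatory elements; Sp1-responsive reporter mRNA measured 24 h after dosing by RT-PCR and capillary electrophoresis fluorescence, fitted bidirectionally against DMSO baseline.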

The target of assay [5] is Signal transducer and activator of transcription 3 (Homo sapiens) (UniProt P40763). Nature of the assay: ATG_STAT3_CIS: Attagene CIS-FACTORIAL HepG2 Assay for human Signal Transducer and Activator of Transcription 3 (STAT3) (AID 2282963). To be noted: HepG2, Attagene cis-factorial STAT3 reporter transcription; actives raise or lower the signal. The method, boiled down: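 Fluorescence intensity of 6-FAM-labelled reporter fragments, separated by capillary electrophoresis after RT-PCR, gave the signal. Cells were HepG2 transfected with cis-element reporter units and treated 24 h; fitting was bidirectional relative to DMSO.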
Signal transducer and activator of transcription 3 (Homo sapiens), sequence (P40763 whole entry, looked up, the tested form may be a part): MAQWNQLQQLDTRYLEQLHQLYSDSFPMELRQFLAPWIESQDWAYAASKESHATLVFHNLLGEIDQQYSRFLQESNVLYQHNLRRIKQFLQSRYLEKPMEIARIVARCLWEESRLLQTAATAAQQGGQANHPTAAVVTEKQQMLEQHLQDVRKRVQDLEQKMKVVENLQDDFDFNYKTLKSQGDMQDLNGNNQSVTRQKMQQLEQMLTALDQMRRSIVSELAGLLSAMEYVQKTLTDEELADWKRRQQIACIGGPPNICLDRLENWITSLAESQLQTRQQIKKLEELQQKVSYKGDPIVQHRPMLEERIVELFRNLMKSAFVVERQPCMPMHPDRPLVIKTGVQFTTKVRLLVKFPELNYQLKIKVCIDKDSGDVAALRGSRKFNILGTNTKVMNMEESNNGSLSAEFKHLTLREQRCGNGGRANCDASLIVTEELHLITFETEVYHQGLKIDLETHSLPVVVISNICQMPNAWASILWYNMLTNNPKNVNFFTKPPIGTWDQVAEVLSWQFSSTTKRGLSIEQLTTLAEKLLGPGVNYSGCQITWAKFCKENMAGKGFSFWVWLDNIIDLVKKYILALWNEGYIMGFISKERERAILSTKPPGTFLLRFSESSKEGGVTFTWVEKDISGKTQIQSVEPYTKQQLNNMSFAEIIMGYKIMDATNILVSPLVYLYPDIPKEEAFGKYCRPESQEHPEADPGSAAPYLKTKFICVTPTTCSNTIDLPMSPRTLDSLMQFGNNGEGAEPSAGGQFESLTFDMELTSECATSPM

A short description of assay [6]: ATG_TA_CIS: Attagene CIS-FACTORIAL HepG2 Assay for human TA Basal Promoter (AID 2282964). Particulars: HepG2 Attagene CIS-factorial TA basal promoter reporter; actives raise or lower the signal. The method, boiled down: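 Read-out: fluorescent reporter-transcript fragments resolved by capillary electrophoresis after RT-PCR and HpaI digestion. Source: HepG2 cells carrying transiently transfected multi-reporter cis constructs, treated 24 h. Endpoint fitted bidirectionally relative to DMSO.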

Assay [7] can be described thus: ATG_TCF_b_cat_CIS: Attagene CIS-FACTORIAL HepG2 Assay for human T-Cell-Factor with beta-catenin (TCF/b-cat) (AID 2282965). To be noted: HepG2 TCF/beta-catenin cis-reporter transcription, actives raise or lower the signal. The method, boiled down:
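HepG2 cells transiently transfected with cis-promoter-driven multiplexed reporter units; reporter mRNA measured 24 h after dosing by RT-PCR, FAM labelling, HpaI digestion and capillary electrophoresis. Bidirectional fitting relative to DMSO baseline.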

Assay [8] is described as follows: ATG_TAL_CIS: Attagene CIS-FACTORIAL HepG2 Assay for human TAL Basal Promoter (AID 2282966).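 Note: background control endpoint measuring basal TAL promoter reporter mRNA not a specific factor.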 To be noted: HepG2 Attagene cis-factorial TAL promoter reporter; actives raise or lower the signal. The method, boiled down: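 Basal-promoter background-control endpoint from a multiplexed HepG2 reporter panel. Cells were exposed 24 h, then reporter mRNA was read by RT-PCR/CE fluorescence and fitted in both directions relative to DMSO.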

Assay [9] concerns the target X-box-binding protein 1 (Homo sapiens) (UniProt P17861). The assay is described as follows: ATG_Xbp1_CIS: Attagene CIS-FACTORIAL HepG2 Assay for human X-box Binding Protein 1 (XBP1) (AID 2282972). To be noted: HepG2 XBP1 cis-element reporter, Attagene multiplex; actives raise or lower the signal. The method, boiled down: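 Multiplexed cis-reporter readout in transfected HepG2 liver cells. Exposure lasted 24 hours. Activity in either direction was fitted against DMSO as negative control and baseline.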

The nature of assay [10]: ATG_M_19_TRANS: Attagene TRANS-FACTORIAL HepG2 Assay for M19 Transcription Factor (Internal Marker) (AID 2282974; active = hit-call score of the fitted dose curve at least 0.9, where 1 is the maximum). To be noted: HepG2 Attagene TRANS-FACTORIAL M19 internal marker reporter. The method, boiled down:
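HepG2 cells transiently transfected with multiple GAL4-UAS reporter transcription units were exposed to chemicals for 24 h. Reporter mRNA was read by RT-PCR, 6-FAM primer extension, HpaI digestion and capillary electrophoresis; gain of signal fitted relative to DMSO.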

Assay [11] in a line: ATG_Sox_CIS: Attagene CIS-FACTORIAL HepG2 Assay for human SRY-box transcription factor (SOX) (AID 2282960). To be noted: HepG2 Attagene cis-factorial SOX reporter, mRNA; actives raise or lower the signal. The method, boiled down:
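HepG2 cells transiently transfected with cis-element-driven multiple reporter transcription units, dosed 24 h; reporter mRNA measured by RT-PCR, FAM labelling, HpaI digestion and capillary electrophoresis. Bidirectional fit versus DMSO baseline.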

The nature of assay [12]: ATG_SREBP_CIS: Attagene CIS-FACTORIAL HepG2 Assay for human Sterol Regulatory Element Binding (SREBP) (AID 2282962). Particulars: HepG2 Attagene cis-factorial SREBP reporter, mRNA; actives raise or lower the signal. In outline:
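Endogenous factor activity is measured in HepG2 through multiplexed reporter units under cis-element control. Following a 24 h incubation, reporter transcripts are reverse-transcribed, PCR-amplified and sized by capillary electrophoresis; activity is fitted in both directions relative to DMSO.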

Assay [13] is described as follows: ATG_TGFb_CIS: Attagene CIS-FACTORIAL HepG2 Assay for human Transforming Growth Factor (TGF) (AID 2282967). Particulars: HepG2 Attagene CIS TGFb reporter, mRNA transcription; actives raise or lower the signal. In outline:
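Transient MRTU transfection of HepG2 (FuGene 6). Dose 24 h. TriZol RNA, oligo(dT) RT, PCR, 6-FAM primer extension, HpaI cut, CE. Bidirectional fit, DMSO = baseline.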

Assay [14] can be described thus: ATG_VDRE_CIS: Attagene CIS-FACTORIAL HepG2 Assay for human Vitamin D Receptor Element (VDRE) (AID 2282968). To be noted: HepG2 VDRE cis-reporter transcription, actives raise or lower the signal. The method, boiled down:
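Compounds were applied for 24 h to HepG2 cells transfected with promoter-regulated reporter units. Total RNA was reverse-transcribed, and reporter amplicons were fluorescently labelled and sized by capillary electrophoresis.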

Assay [15] concerns the target Nuclear receptor subfamily 1 group I member 3 (Homo sapiens) (UniProt Q14994). Nature of the assay: ATG_CAR_TRANS: Attagene TRANS-FACTORIAL HepG2 Assay for human Constitutive Androstane Receptor (CAR) (AID 2282969; active = hit-call score of the fitted dose curve at least 0.9, where 1 is the maximum;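 note: activators raise reporter mRNA above DMSO so AC50 marks induction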). Particulars: HepG2 Attagene TRANS-FACTORIAL CAR reporter. The method, boiled down: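 Transiently transfected HepG2, multiplex TRANS reporters (CAR-Gal4 chimera driving GAL4-UAS reporter). 24 h dosing. Readout: reporter transcript by RT-PCR + capillary electrophoresis, fluorescence intensity; positive direction vs DMSO.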

Assay [16] is described as follows: ATG_GAL4_TRANS: Attagene TRANS-FACTORIAL HepG2 Assay for GAL4 (Internal Marker) (AID 2282976; active = hit-call score of the fitted dose curve at least 0.9, where 1 is the maximum). To be noted: HepG2 Attagene TRANS GAL4 internal marker reporter. In outline: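 Background-control readout: GAL4-UAS reporter transcript in transiently transfected HepG2 cells after 24 h compound exposure. Measured by RT-PCR, 6-FAM primer extension, HpaI digest and capillary electrophoresis; gain-of-signal fit versus DMSO.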

Assay [17] concerns the target Estrogen receptor (Homo sapiens) (UniProt P03372). Nature of the assay: ATG_ERa_TRANS: Attagene TRANS-FACTORIAL HepG2 Assay for human Estrogen Receptor alpha (ERa) (AID 2282970; active = hit-call score of the fitted dose curve at least 0.9, where 1 is the maximum). Particulars: HepG2 Attagene TRANS ERa GAL4 reporter, mRNA. In outline: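 Gal4-fusion ERa transactivation, measured as reporter transcript level in transiently transfected HepG2 cells. Exposure 24 h; RT-PCR plus capillary electrophoresis with fluorescence detection.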

Assay [18] is described as follows: ATG_PPRE_CIS: Attagene CIS-FACTORIAL HepG2 Assay for human Peroxisome Proliferator-activated Response Element (PPRE) (AID 2282958). Particulars: HepG2 PPRE cis-element reporter, Attagene transcription factor profiling; actives raise or lower the signal. The method, boiled down:
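HepG2 cells transiently transfected with multiplexed cis-element reporter units measure endogenous transcription factor activity. After 24 h compound exposure, reporter mRNA is quantified by RT-PCR, 6-FAM labeling, HpaI digestion and capillary electrophoresis; bidirectional fits are made against DMSO baseline.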

Assay [19] concerns the target Steroid hormone receptor ERR1 (Homo sapiens) (UniProt P11474). The assay is described as follows: ATG_ERRa_TRANS: Attagene TRANS-FACTORIAL HepG2 Assay for human Estrogen-Related Receptor alpha (ERRa) (AID 2282971; active = hit-call score of the fitted dose curve at least 0.9, where 1 is the maximum). Particulars: HepG2 Attagene TRANS reporter, ERRa transactivation. In outline:
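HepG2 cells transiently transfected with GAL4-UAS reporter units and chimeric NR-Gal4 constructs; after 24 hour compound incubation, reporter mRNA quantified by RT-PCR, fluorescent labelling and capillary electrophoresis, gain of signal versus DMSO.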

In assay [20] the target is Estrogen-related receptor gamma (Homo sapiens) (UniProt P62508). The assay is described as follows: ATG_ERRg_TRANS: Attagene TRANS-FACTORIAL HepG2 Assay for human Estrogen-Related Receptor gamma (ERRg) (AID 2282977; active = hit-call score of the fitted dose curve at least 0.9, where 1 is the maximum;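 note: hits increase reporter signal over DMSO so potencies reflect activators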). To be noted: HepG2 Attagene TRANS reporter, ERRg transactivation. The method, boiled down:
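Induction of reporter transcripts through a chimeric NR-Gal4 protein is quantified in transfected human HepG2 liver cells after 24 h chemical exposure, using RT-PCR with capillary electrophoresis detection and DMSO as baseline.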

Results filed as inconclusive are left out. Active and inactive are the calls of the source. Rule for the calls, unless noted: active = hit-call score of the fitted dose curve at least 0.9, where 1 is the maximum; inactive = score below 0.9.

Nuclear receptor subfamily 1 group I member 3 (Homo sapiens), sequence (Q14994 whole entry, looked up, the tested form may be a part): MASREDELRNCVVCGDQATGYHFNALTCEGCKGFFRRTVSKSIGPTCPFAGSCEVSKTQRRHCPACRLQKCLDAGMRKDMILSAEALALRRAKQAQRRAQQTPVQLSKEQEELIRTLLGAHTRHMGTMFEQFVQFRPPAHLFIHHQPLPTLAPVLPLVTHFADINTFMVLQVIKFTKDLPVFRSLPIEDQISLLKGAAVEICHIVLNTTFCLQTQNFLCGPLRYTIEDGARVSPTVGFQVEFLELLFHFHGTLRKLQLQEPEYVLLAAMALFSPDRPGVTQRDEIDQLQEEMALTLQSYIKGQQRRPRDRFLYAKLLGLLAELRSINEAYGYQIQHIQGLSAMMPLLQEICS
X-box-binding protein 1 (Homo sapiens), sequence (P17861 whole entry, looked up): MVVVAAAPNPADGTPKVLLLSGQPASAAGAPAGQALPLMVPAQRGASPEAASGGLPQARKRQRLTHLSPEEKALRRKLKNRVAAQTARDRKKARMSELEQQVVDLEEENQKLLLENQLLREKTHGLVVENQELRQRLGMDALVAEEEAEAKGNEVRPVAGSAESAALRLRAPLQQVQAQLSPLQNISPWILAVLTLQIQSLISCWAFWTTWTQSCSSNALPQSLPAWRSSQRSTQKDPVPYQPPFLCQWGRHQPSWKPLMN
Transcription factor Sp1 (Homo sapiens), sequence (P08047 whole entry, looked up): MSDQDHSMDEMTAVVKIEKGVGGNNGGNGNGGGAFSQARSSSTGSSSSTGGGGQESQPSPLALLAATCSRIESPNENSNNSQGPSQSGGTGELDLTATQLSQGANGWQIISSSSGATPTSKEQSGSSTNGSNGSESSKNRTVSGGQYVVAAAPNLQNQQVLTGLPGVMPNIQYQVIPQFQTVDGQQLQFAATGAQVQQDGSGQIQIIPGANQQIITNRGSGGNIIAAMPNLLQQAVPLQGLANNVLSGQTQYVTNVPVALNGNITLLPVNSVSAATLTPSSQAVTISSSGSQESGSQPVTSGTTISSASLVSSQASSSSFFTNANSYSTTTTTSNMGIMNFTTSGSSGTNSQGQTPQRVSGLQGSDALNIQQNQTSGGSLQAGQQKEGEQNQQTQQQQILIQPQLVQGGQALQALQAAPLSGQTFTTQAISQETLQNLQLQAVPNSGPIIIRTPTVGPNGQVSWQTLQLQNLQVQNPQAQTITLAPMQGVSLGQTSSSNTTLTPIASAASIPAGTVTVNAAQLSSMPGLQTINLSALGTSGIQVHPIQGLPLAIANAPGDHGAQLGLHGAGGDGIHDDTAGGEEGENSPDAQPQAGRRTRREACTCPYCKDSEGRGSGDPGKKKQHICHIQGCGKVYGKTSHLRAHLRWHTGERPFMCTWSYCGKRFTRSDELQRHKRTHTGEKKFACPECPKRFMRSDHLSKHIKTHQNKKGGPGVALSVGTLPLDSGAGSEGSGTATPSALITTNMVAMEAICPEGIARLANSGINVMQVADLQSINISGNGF
Paired box protein Pax-6 (Homo sapiens), sequence (P26367 whole entry, looked up): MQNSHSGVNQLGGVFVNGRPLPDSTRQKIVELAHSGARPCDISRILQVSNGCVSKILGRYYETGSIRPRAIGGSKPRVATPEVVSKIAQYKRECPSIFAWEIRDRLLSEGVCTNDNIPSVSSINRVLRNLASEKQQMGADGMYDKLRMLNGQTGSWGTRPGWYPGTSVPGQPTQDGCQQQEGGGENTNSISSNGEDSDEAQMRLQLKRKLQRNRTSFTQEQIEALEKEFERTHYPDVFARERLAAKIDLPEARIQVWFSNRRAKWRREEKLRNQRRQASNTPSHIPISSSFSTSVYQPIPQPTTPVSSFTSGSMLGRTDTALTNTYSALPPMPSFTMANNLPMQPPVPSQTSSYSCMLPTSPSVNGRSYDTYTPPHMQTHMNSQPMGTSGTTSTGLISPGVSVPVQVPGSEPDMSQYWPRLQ
Estrogen receptor (Homo sapiens), sequence (P03372 whole entry, looked up, the tested form may be a part): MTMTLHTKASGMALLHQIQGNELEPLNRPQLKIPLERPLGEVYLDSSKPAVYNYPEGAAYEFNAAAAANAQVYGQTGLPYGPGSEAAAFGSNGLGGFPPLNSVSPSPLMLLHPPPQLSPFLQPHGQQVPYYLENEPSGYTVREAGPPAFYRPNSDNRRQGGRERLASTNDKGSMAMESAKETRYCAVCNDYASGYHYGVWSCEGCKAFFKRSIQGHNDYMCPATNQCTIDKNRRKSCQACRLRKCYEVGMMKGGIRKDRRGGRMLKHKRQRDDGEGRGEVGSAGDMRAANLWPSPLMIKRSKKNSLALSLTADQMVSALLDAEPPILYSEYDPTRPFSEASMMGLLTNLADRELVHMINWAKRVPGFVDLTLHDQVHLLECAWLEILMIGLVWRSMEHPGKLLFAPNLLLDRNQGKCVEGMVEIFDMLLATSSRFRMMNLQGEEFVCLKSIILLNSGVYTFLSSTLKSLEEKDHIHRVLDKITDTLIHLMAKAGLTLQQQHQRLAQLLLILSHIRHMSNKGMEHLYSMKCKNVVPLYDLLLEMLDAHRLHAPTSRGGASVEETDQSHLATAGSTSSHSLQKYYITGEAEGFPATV
Estrogen-related receptor gamma (Homo sapiens), sequence (P62508 whole entry, looked up, the tested form may be a part): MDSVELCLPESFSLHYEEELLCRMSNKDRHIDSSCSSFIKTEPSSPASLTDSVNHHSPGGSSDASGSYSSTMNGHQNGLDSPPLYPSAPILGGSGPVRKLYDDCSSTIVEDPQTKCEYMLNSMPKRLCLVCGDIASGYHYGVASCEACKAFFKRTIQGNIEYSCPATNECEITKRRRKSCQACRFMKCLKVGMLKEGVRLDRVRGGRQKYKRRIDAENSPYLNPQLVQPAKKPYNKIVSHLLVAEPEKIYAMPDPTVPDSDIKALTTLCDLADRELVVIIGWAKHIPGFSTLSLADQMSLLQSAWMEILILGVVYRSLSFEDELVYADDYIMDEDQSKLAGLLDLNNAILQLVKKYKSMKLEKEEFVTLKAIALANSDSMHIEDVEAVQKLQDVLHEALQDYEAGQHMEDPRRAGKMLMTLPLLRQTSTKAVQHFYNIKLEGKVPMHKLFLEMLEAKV
Steroid hormone receptor ERR1 (Homo sapiens), sequence (P11474 whole entry, looked up, the tested form may be a part): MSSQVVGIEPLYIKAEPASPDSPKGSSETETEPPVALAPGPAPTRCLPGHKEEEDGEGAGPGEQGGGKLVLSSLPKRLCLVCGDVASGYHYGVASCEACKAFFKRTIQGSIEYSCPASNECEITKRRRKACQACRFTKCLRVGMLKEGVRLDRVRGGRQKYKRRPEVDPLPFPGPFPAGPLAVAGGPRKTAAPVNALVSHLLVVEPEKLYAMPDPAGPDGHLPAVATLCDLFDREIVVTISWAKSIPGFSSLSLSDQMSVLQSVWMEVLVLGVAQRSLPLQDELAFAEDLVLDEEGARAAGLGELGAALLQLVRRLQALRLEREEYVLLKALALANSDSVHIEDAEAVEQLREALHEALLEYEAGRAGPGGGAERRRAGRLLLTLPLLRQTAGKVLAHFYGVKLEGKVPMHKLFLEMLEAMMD

As for `CCCCCCCCCCN`, the call in [1], in assay [2], in assay [3], in assay [4], in [5] and in assay [6] was inactive. Further, the outcome in [7], in assay [8], in assay [9] and in assay [10] was inactive.
For `CC(=O)OCCOC(C)=O`, the molecule was called inactive in assay [1], in assay [11], in [12], in assay [5], in [6] and in assay [7]. In addition, the outcome in [8], in assay [13], in [14], in [15], in assay [9] and in [10] was inactive. Also, in assay [16], the result was inactive. Besides, the AC50 – broadly, the midpoint of the concentration-response curve, whichever way the signal moves – in assay [2] was 82.2 µM (active).
Consider `O=[N+]([O-])c1ccc(C=Cc2ccc([N+](=O)[O-])cc2S(=O)(=O)O)c(S(=O)(=O)O)c1`, for which the result in assay [1], in [2], in assay [11], in assay [4], in assay [12] and in [5] was inactive. The molecule was called inactive in assay [7], in assay [8], in assay [13], in [14], in assay [17] and in [10].
As to `Nc1ccc(S(N)(=O)=O)cc1`, the molecule was classed as inactive in [1], in [2], in assay [11], in [4], in [12] and in assay [5]. For the same molecule, the molecule was called inactive in assay [6], in assay [7], in [8], in assay [13], in assay [15] and in [9]. The call in [16] was inactive.
Regarding `CC(C)c1cccc(O)c1`, the molecule was classed as inactive in [1], in [18], in assay [3], in assay [11], in assay [4] and in [12]. Further, the result in assay [5], in assay [6], in assay [7], in assay [8], in assay [13] and in assay [14] was inactive. For the same molecule, the molecule was classed as inactive in [15], in [19], in [9] and in assay [20]. Moreover, in assay [17], the AC50 is 71.2 µM (active).
Take `O=S(=O)(O)c1ccc(O)c2ncccc12`: the molecule was classed as inactive in assay [1], in [2], in assay [11], in assay [12], in assay [5] and in assay [6]. Further, the result in assay [7], in assay [8], in assay [13], in [14] and in assay [17] was inactive.
On to `CC(C)C[C@H]1C(=O)N2CCC[C@H]2[C@]2(O)O[C@](NC(=O)[C@@H]3C=C4c5cccc6[nH]c(Br)c(c56)C[C@H]4N(C)C3)(C(C)C)C(=O)N12`, for which the AC50 in [1] is 4.02 µM (active); in assay [2] it was 0.302 µM (active); in assay [3], 1.9 µM (active); in assay [6], 3.09 µM (active); in [7], 4.37 µM (active); in assay [8], 2.19 µM (active). For the same molecule, the AC50 in assay [14] is 1.3 µM (active). In addition, the call in assay [11], in assay [12], in assay [5], in assay [13], in assay [19] and in assay [9] was inactive. In assay [20], the molecule was called inactive.
As to `CCCC[n+]1ccccc1`, the result in assay [1], in assay [2], in assay [11], in assay [4], in [12] and in assay [5] was inactive. For the same molecule, the molecule was classed as inactive in assay [6], in assay [7], in assay [8] and in assay [9].
With `C=C(C)C1CCC(C)CC1O` (stereo unspecified), the outcome in assay [1], in assay [2], in assay [11], in [4], in assay [5] and in assay [6] was inactive. The result in [7], in [8], in assay [13] and in assay [9] was inactive.
